CF NFkB inh: blocks PAF-induced NF-kB reporter in cystic fibrosis cells; KKLEB NF-kB-GFP reporter, GFP fluorescence overnight; inhibition, % at 5 µM; hit rate 0.86% among 360,000; AID 588850;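 active = at least 50% inhibition at 5 µM, scaled per plate between neutral and stimulator controls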;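 also: PAF is a Pseudomonas aeruginosa culture filtrate used as stimulus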
Beta2AR agonist: human beta-2 adrenergic receptor agonism by FAP | AID 504454 | response, % (concentration not given with the values) | P07550 | Am2.2-beta2AR cells, FAP receptor internalization, flow cytometry | hit rate 0.43% among 340,000;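 active = response above a set limit, near 3 SD of response in nonfluorescent compounds, cut at about 42% in these data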
Target sequence (P07550 whole entry, looked up): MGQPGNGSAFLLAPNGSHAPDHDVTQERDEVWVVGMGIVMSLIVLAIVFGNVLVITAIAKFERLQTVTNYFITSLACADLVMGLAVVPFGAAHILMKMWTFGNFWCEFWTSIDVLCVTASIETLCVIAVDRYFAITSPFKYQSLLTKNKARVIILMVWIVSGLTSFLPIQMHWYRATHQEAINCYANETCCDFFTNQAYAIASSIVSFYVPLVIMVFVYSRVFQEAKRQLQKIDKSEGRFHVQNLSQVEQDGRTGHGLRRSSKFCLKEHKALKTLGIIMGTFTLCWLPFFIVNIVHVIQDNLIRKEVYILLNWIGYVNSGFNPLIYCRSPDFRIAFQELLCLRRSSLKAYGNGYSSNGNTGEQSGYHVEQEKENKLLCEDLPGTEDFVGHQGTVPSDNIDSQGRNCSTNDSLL
Peg3 promoter: inhibitors of Peg3 promoter | AID 588405 | inhibition, % at 20 µM | hit rate 1.7% among 360,000 | HeLa PEG-Prom luciferase reporter, luminescence, overnight;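 active = inhibition of at least 50% at 20 µM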
HIF-2a inh: HIF-2a inhibition | 786-0 RCC cells HIF-2a reporter, luciferase luminescence, overnight | hit rate 0.72% among 360,000 | inhibition, % at 18.8 µM;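 active = inhibition of the luminescence signal of 40% or more relative to plate controls, in a single-dose primary screen at 18.75 µM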
KKLEB cytotox: CF airway cell cytotoxicity counter-screen; KKLEB CF airway cells viability, ATPlite luminescence, overnight; hits give low values; cells stimulated with P. aeruginosa culture filtrate; hit rate 0.36% among 360,000; AID 602141; activity change (cytotoxicity), % at 5 µM;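 active = corrected activity change at or below -50% at 5 µM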
TRPM1 prom inh: MITF TRPM1 promoter inhibition in SK-MEL-5 cells. inhibition, % at 12.5 µM. hit rate 0.83% among 330,000. SK-MEL-5 TRPM1 promoter luciferase, 24 h;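 active = mean inhibition across replicates of 60% or more, whatever share of single replicates reaches that level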
A number is an active result; n = inactive; x = not tested or not shown. Hits are enriched below; roughly 2.8% of the tested compounds scored in any of these assays.

SMILES	CF NFkB inh	Beta2AR agonist	Peg3 promoter	HIF-2a inh	KKLEB cytotox	TRPM1 prom inh
CCC(=O)N[C@@H]1CC[C@@H](CCNC(=O)Nc2ccc(F)cc2)O[C@@H]1CO	x	x	x	n	x	x
COC(=O)C1CCN(C2CN(C3CCCCC3)S(=O)(=O)C2)CC1 (stereo unspecified)	n	x	n	n	n	x
COc1ccc(CN(C)C(=O)c2cc(-c3ccc(OC)c(OC)c3)nc3ccccc23)c(OC)c1	n	n	n	n	n	n
O=C(COC(=O)c1cccc(-n2cnnn2)c1)c1ccc(F)c(F)c1	n	x	n	n	n	x
CCCCCCCCC1=NCCc2c1[nH]c1ccccc21	n	n	90.9	n	n	n
CN(C(=O)c1ccncc1)c1ccccc1	n	n	n	n	n	n
Cc1c(C(=O)Nc2ccc(S(=O)(=O)N(C)C3CCN(C)CC3)cc2)oc2ccccc12	n	n	89.3	n	n	n
COc1ccc(NC(=O)Nc2ccc3c(c2)C(=O)N([C@H](C)CO)C[C@H](C)[C@@H](CN(C)Cc2ccc(Cl)c(Cl)c2)OCCCC[C@@H](C)O3)cc1	n	x	86	n	n	x
CC(=O)c1ccc(Nc2nc(C(N)Cc3ccc(N)cc3)cs2)cc1 (stereo unspecified)	n	x	n	n	n	x
O=C(CCc1nnc(Cc2ccc(-c3ccccc3)cc2)o1)NCCc1ccccn1	n	n	n	n	n	n
COc1ccc(OC)c(NC(=O)C2(C)CCN2Cc2ccccc2OC(F)F)c1 (stereo unspecified)	n	x	n	n	n	x
Cn1cc([N+](=O)[O-])c(C(=O)Nc2ccn(Cc3c(F)c(F)cc(F)c3F)n2)n1	n	n	56	n	n	n
CCCCc1ccc(S(=O)(=O)NC(=O)C2(C)CCN2C(=O)Cc2ccccc2)cc1 (stereo unspecified)	n	x	n	n	n	x
O=c1c2ccccc2sc2ccc(NCCCN3CCOCC3)cc12	n	n	n	n	n	n
CC(NCC(O)COCCC12CC3CC(CC(C3)C1)C2)c1ccccc1 (stereo unspecified)	n	n	104	n	n	n
CCCCC[n+]1ccn(C2=C([O-])c3ccccc3C(=O)/C2=N\S(=O)(=O)c2ccc(Cl)cc2)c1	n	n	n	n	n	78
O=C(/C=C/Nc1ccc(F)cc1F)c1cccs1	n	n	n	n	-68	n
O=C(CN1C(=O)S/C(=C\c2ccc(-c3cc(C(=O)O)ccc3Cl)o2)C1=O)Nc1ccc2c(c1)OCO2	n	n	n	n	n	n
O=C(NCc1ccccc1C(F)(F)F)c1cccc2c1C(=O)c1ccc(N3CCC(N4CCCCC4)CC3)cc1S2(=O)=O	n	x	106	n	n	x
Cc1ccc2c(c1)c1c3n2CCN(CC(O)CNC(C)C)C3CCC1 (stereo unspecified)	n	n	72	n	n	n
CCOC(=O)CSCC(NC(=O)OC(C)(C)C)C(=O)OCC (stereo unspecified)	n	n	n	41	n	n
Cc1ccc(-c2nnn(CC(=O)Nc3ccc(S(=O)(=O)N4CCC(C)CC4)cc3)n2)cc1	n	n	62.8	n	n	n
CC(=O)C1(C)CCC2C3C=C(C)C4=CC(=O)CCC4(C)C3CCC21C (stereo unspecified)	n	n	n	n	n	n
COc1ccccc1Nc1nc(NCC(C)C)nc(N)c1[N+](=O)[O-]	55	n	n	n	n	n
C=CCN=c1scc(-c2ccco2)n1/N=C/c1ccc(O)c(O)c1O	n	n	n	n	n	n
SMILES	CF NFkB inh	Beta2AR agonist	Peg3 promoter	HIF-2a inh	KKLEB cytotox	TRPM1 prom inh
CS(=O)(=O)Nc1ccc([N+](=O)[O-])cc1Oc1ccccc1	69	n	n	n	n	n
Cc1ccc(/C=C/C(=O)N2CC(C)CC(C)C2)o1 (stereo unspecified)	n	n	76	n	n	n
O=C(Nc1ccc([N+](=O)[O-])cc1)C(c1ccccc1)c1ccccc1	n	x	52	n	n	x
Cc1ccccc1N1CCN(C2=NC(=O)/C(=C/c3cn[nH]c3-c3ccccc3)S2)CC1	n	48	n	n	n	n
CC12CCC(=O)N1C(C(=O)NCCc1ccc(S(N)(=O)=O)cc1)CS2 (stereo unspecified)	n	n	n	n	n	n
CC1C(=O)N(Cc2cn(CC3CCCCC3)nn2)CCS(=O)(=O)N1Cc1ccc(-c2ccccc2)cc1 (stereo unspecified)	n	x	n	n	n	x
C1CCC(C(CC2CCCCN2)C2CCCCC2)CC1 (stereo unspecified)	n	n	104	n	n	81
COc1ccc(Br)cc1C(=O)Nc1ccc(C(=O)NCC(C)C)cc1	n	n	n	n	n	n
C/C=C1\NC(=O)[C@H](C)NC(=O)[C@@H](NC(=O)[C@@H](Cc2ccc(O)cc2)NC(=O)[C@@H](NC(=O)/C(C)=C/C)C(C)C)[C@@H](C)OC(=O)[C@H](CCCCc2ccc(O)cc2)NC(=O)[C@@H](CCC(=O)OC)NC1=O	n	x	n	n	n	x
Cc1noc(C)c1CCC(=O)Nc1cc(Cl)ccc1C(=O)O	n	x	n	n	n	x
COc1cccc(N=Nc2ccc(O)c3ncccc23)c1	100	n	n	n	-81	n
COC(=O)c1cc(=O)n(Cc2ccc(F)cc2)c(=NCc2ccc(F)cc2)s1	n	n	n	n	n	n
CCCCN1C(=O)C(CC(=O)NCCCN(C)C)CC(C(=O)N(C)C)=C1C (stereo unspecified)	n	x	n	n	n	x
Cc1nn(-c2ccccc2)c(C)c1C(=O)OCC(=O)N1c2ccccc2NC(=O)C1(C)C	n	n	59	n	n	n
CC(=O)c1ccc(Nc2nc(-c3sc(C)nc3C)cs2)cc1	n	x	55	n	n	x
CCCc1nc2ccc(C)cn2c1Cc1cccc(Cl)c1	n	x	n	n	n	x
COc1cc2nc(N(CCCN(C)C)C(=O)c3ccc(S(=O)(=O)N4CCc5ccccc5C4)cc3)sc2cc1OC	n	n	n	n	n	n
CCOC(=O)c1noc2c1CCC2	x	x	x	n	x	x
Cc1ccc(O)c(Nc2c3ccccc3nc3ccccc23)c1	n	n	61	n	n	n
